# From PubChem BioAssay (NCATS)
# Records with an inconclusive call do not appear. The source made the active and inactive calls. Calls come from the whole dose curve; as a rule, active = well fitted inhibition curve with a large enough effect; inconclusive = small, poorly fitted or top-dose-only effect; inactive = no such curve, though single readings can be large or run the other way.
# Target: RecQ-like DNA helicase BLM (Homo sapiens) (UniProt P54132)
# Experiment: qHTS Validation Assay for Inhibitors of Bloom's syndrome helicase (BLM) (AID 2364)
# Settings: BLM helicase DNA unwinding, fluorescence, in vitro; series mostly up to 57.1 µM; activity change, negative = inhibition: at the top concentration
# Description: Survival of cells and the faithful propagation of the genome depend on elaborate mechanisms of detecting and repairing DNA damage. Treatment of advanced cancer relies on radiation therapy or chemotherapy, which kill cancer cells by causing extensive DNA damage. It is often found, that cancer cells develop resistance to therapy through enhanced activity of DNA repair functions; this has led to an increased interest in developing drugs that interfere with DNA repair, which could sensitize cancer cells to conventional therapy.
# This validation qHTS assay pertains to human BLM, which is important in resolving abnormal DNA structures formed during replication or homologous recombination. Shutting down the expression of BLM leads to chromosomal instability and higher radiation sensitivity in cultured cells.
# The validation assay was a fluorescence quenching based kinetic qHTS for BLM Helicase DNA unwinding. The activity was measured as ATP-dependent separation of a 20-bp DNA duplex extended by 30-nt single-stranded tails (forked duplex). The forked DNA substrate was tagged with rhodamine fluorophore (carboxytetramethyl rhodamine, TAMRA) and BHQ-2 (Black Hole Quencher 2) dark quencher. Strand separation results in an increase in the fluorescence of TAMRA (excitation 525 nm, emission 598 nm). This substrate construct operates in a red-shifted region where very few compound library members have been noted to fluoresce (PubChem AIDs 593 and 594). An additional feature of the assay is the inclusion of 2.5 ug/ml poly (dIdC), to reduce interference by compounds such as DNA intercalators, a major source of false inhibitors.
# Ian Hickson, University of Oxford
# Opher Gileadi, Structural Genomics Consortium, University of Oxford
# Screening Center PI: Austin, C.P.
# Screening Center: NIH Chemical Genomics Center [NCGC]
# Three uL of reaction buffer (25 mM Tris-HCl (pH 8.0), 5 mM NaCl, 2 mM MgCl2, 1mM DTT, 0.01% Tween- 20, and 2.5 ug/ml poly(dI-dC), including enzyme (50 nM BLM), were dispensed into a 1536-well Greiner black assay plate via solenoid-valve based nanoliter dispensers. Compounds (23 nl each in columns 5-48) and control (23 nl each in column 2 as dose-response) were transferred via a Kalypsys pintool equipped with a 1536-pin array. The plates were incubated for 15 min at room temperature, and then 1 ul of substrates (200 nM DNA and 2 mM ATP, final concentrations) was added to start the reaction. The plate was transferred into a ViewLux high-throughput CCD imager where the reaction progress was measured in a discontinuous kinetic mode (two reads spaced 2 hours apart, with intermediate room temperature incubation of the covered assay plate) by using standard red-fluorescence optics (excitation filter 525 nm, emission filter 598 nm). Enzyme-free and vehicle (DMSO) controls were included for signal normalization.
# Potency is the fitted concentration of half-maximal effect.
# RecQ-like DNA helicase BLM (Homo sapiens), sequence (P54132 whole entry, looked up): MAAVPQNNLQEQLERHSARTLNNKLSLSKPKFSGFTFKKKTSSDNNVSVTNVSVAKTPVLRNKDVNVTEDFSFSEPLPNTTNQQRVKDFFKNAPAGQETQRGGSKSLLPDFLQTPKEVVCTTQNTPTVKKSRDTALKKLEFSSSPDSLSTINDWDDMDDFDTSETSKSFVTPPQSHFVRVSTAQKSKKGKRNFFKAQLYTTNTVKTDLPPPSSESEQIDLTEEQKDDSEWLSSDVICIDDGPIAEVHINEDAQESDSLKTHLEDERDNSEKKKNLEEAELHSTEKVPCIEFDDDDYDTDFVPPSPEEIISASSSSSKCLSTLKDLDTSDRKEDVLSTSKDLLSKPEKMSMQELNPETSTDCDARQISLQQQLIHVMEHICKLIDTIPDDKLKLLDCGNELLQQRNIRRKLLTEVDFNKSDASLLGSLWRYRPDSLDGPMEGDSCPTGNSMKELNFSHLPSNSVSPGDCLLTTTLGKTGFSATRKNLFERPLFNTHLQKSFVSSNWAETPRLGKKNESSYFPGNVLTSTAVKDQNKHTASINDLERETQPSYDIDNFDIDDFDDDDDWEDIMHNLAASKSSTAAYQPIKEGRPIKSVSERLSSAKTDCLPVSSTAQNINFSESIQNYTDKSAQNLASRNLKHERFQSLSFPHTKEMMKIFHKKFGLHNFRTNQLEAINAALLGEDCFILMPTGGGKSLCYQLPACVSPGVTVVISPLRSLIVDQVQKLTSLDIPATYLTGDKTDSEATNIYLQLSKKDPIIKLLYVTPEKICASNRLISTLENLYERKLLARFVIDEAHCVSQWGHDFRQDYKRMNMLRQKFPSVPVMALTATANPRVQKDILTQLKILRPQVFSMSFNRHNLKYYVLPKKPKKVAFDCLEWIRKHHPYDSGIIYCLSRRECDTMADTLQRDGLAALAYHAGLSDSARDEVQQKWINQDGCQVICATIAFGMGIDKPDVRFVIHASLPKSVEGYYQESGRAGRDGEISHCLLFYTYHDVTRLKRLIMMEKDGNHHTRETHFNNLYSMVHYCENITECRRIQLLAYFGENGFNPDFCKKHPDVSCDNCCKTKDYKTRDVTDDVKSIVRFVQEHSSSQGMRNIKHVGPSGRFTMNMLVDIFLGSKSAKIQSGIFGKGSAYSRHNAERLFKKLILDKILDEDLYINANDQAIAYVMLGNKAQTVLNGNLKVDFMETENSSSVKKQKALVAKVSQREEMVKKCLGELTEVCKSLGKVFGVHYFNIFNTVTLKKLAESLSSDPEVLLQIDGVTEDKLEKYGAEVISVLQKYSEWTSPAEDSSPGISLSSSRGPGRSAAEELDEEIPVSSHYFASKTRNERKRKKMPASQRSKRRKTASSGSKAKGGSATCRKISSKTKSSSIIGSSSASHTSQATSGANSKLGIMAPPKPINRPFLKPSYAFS
Structure (SMILES),"activity change, negative = inhibition",Potency
CCCCC#Cc1nc(N)c2ncn([C@@H]3O[C@H](C(=O)NCC)[C@@H](O)[C@H]3O)c2n1,-3.84% (inactive),–
C[C@H](Cc1ccccc1)Nc1ncnc2c1ncn2[C@@H]1O[C@H](CO)[C@H](O)[C@H]1O,-11.3% (inactive),–
N=C1Sc2ccccc2C2=NCCCN12,-6.39% (inactive),–
CN1C(=O)CCC1c1cccnc1 (configuration not stated),-10.2% (inactive),–
COc1ccc(CCNC[C@@H](O)c2ccc(O)cc2)cc1OC,-4.71% (inactive),–
CCn1c(=O)c2[nH]c(-c3ccccc3)nc2n(CC)c1=O,-9.04% (inactive),–
C[C@]12CCC(=O)C=C1CC[C@@H]1C2[C@@H](O)C[C@@]2(C)[C@H]1CC[C@]2(O)C(=O)CO (some centres not stated),-10.8% (inactive),–
CCCC(=O)NCCc1c2n(c3ccc(OC)cc13)Cc1ccccc1-2,-5.76% (inactive),–
OC[C@H]1O[C@@H](n2cnc3c(Nc4ccccc4)ncnc32)[C@H](O)[C@H]1O,-8.86% (inactive),–
COc1cc2c(cc1OC)C(c1ccccc1)CN(C)CC2 (configuration not stated),-11.5% (inactive),–
CC(C)C1NC(=O)[C@H](CCCCN)NC(=O)[C@@H](Cc2c[nH]c3ccccc23)NC(=O)[C@H](Cc2ccc(O)cc2)NC(=O)[C@H](C)N(C)C(=O)[C@H](Cc2ccccc2)NC1=O (some centres not stated),-8.71% (inactive),–
NCCCCNS(=O)(=O)c1cccc2c(Cl)cccc12,44.8% (inactive),–
CN1CCc2cc(Cl)c(O)cc2C(c2ccccc2)C1 (configuration not stated),1.61% (inactive),–
CC(C)CN(C)c1nc(N)c(C(=O)N=C(N)N)nc1Cl,12.7% (inactive),–
CC(=O)O[C@H]1C[C@@H]2CCC3C(CC[C@@]4(C)[C@H]3C[C@H]([N+]3(C)CCCCC3)[C@@H]4OC(C)=O)[C@@]2(C)C[C@@H]1[N+]1(C)CCCCC1 (some centres not stated),66.1% (inactive),–
CC(N)=NCCCC(N)C(=O)O (configuration not stated),-12.1% (inactive),–
N.N.N.N.N.N.N.N.N.N.N.N.N.N.O.O.[Cl-].[Cl-].[Cl-].[Cl-].[Cl-].[Cl-].[Ru].[Ru].[Ru],–,12.6 µM (active)
NC(=NCCC[C@H](N)C(=O)O)NO,-9.83% (inactive),–
Nc1ncnc2c1ncn2[C@@H]1O[C@H](CO)[C@H](O)[C@H]1O,-7.74% (inactive),–
OC[C@H]1O[C@@H](n2cnc3c(NC4CCCC4)ncnc32)[C@H](O)[C@H]1O,-9.32% (inactive),–
N[C@H](Cc1ccc(O)c(O)c1)C(=O)O,–,28.2 µM (active)
CCCNC[C@H](O)COc1ccccc1C(=O)CCc1ccccc1,1.22% (inactive),–
N=C(N)SCCc1cccc(CCSC(=N)N)c1,23.7% (inactive),–
C[C@H]1CC2[C@@H]3CCC4=CC(=O)C=C[C@]4(C)[C@@]3(F)[C@@H](O)C[C@]2(C)[C@@]1(O)C(=O)CO (some centres not stated),-10.4% (inactive),–
OC[C@H]1O[C@@H](n2cnc3c(NCCc4ccccc4)ncnc32)[C@H](O)[C@H]1O,-10.6% (inactive),–
CN1C2CCC1CC(NC(=O)c1nn(C)c3ccccc13)C2 (configuration not stated),-11.8% (inactive),–
NC(=O)C1=CN(C2OC(COP(=O)(O)OP(=O)(O)OC[C@H]3O[C@@H](n4cnc5c(N)ncnc54)[C@H](OP(=O)(O)O)[C@H]3O)C(O)C2O)C=CC1 (some centres not stated),-10.6% (inactive),–
